# This is a sample that favours compounds with a hit; in the whole collection about 8.7% have one here.
# Sfp inh: qHTS Assay for Inhibitors of Bacillus subtilis Sfp phosphopantetheinyl transferase (PPTase); 4'-phosphopantetheinyl transferase ffp (Bacillus subtilis), Q9F4F7; Biochemical Sfp PPTase activity, qHTS; 310,000 compounds, 3.5% hits; Potency, µM, inactives show largest response in the series, negative = inhibition, actives largely listed as inhibitors;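 further: the enzyme is Sfp with the accession as filed and its product quenches rhodamine fluorescence; 0% = enzyme reaction without inhibitor and -100% = no enzyme wells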
#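 Compounds were incubated with enzyme (final 15 nM) for 15 min at room temperature before substrate addition started the reaction. Fluorescence at 525 nm excitation, 598 nm emission was recorded immediately and after 30 minutes.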
# G9a inh: qHTS Assay for Inhibitors of Histone Lysine Methyltransferase G9a. 350,000 compounds, 8.8% hits. G9a H3K9 monomethylation, AlphaScreen, 2 h. Histone-lysine N-methyltransferase EHMT2 (Homo sapiens), Q96KQ7. Potency, µM (highest dose often 102 µM), without a hit: at the top dose activity, negative = inhibition, actives largely listed as inhibitors; further: on the % scale 0 is the no-effect control and ±100 the full control effect; nearly all actives have a fitted effect of over 75% in size
# Target sequence (Q96KQ7 913-1193 limits assumed): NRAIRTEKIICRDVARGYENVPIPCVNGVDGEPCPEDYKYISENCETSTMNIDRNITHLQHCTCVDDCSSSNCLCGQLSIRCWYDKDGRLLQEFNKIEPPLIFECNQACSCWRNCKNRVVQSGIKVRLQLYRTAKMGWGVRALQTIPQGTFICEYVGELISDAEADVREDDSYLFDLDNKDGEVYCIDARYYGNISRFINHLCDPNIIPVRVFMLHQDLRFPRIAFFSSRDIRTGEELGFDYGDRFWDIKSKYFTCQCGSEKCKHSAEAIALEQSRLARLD
#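 Readings reflect AlphaScreen signal from monomethyl-H3K9 antibody detection. HMT at 20 nM; substrate b-H3K9 500 nM; cofactor SAM 20 uM; 2 h RT reaction; compounds tested as titrations in qHTS with 15 min preincubation.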
# BAZ2B block: qHTS Assay for Inhibitors of BAZ2B | Bromodomain adjacent to zinc finger domain protein 2B (Homo sapiens), Q9UIF8 | AlphaScreen BAZ2B-H3K14Ac peptide displacement | Potency, µM (doses to about 114 µM), for inactives: top-dose activity change, negative = inhibition, actives largely listed as inhibitors | 360,000 compounds, 4.4% hits | AID 504333, 2011; further: on the % scale 0 is the no-effect control and ±100 the full control effect; nearly all actives have a fitted effect of over 60% in size
#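 BAZ2B 50 nM plus b-H3(5-23)K14Ac 50 nM, PBS pH 7.4/0.01% Tween-20, 30 min RT; compound added (max 110 uM), 30 min RT; streptavidin donor/Ni-chelate acceptor beads 10 ug/mL final, 20 min dark; AlphaScreen read.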
# JMJD2A Tudor inh: qHTS Assay for Inhibitors of JMJD2A-Tudor Domain. Potency, µM (top dose mostly 114 µM), without a hit: at the top dose activity change, negative = inhibition, most hits filed as inhibitors. AlphaScreen JMJD2A-Tudor / H3K4me3 peptide binding. Lysine-specific demethylase 4A (Homo sapiens), O75164. 390,000 compounds, 4.4% hits; further: on the % scale 0 is the no-effect control and ±100 the full control effect; nearly all actives have a fitted effect of over 50% in size
# HP1b chromo inh: HTS for Inhibitors of HP1-beta Chromodomain Interactions with Methylated Histone Tails; Chromobox protein homolog 1 (Homo sapiens), P83916; AlphaScreen HP1-beta / biotin-H3K9me3 peptide binding; Potency, µM (highest dose often 114 µM), for inactives: top-dose activity change, negative = inhibition, most hits filed as inhibitors; 390,000 compounds, 0.56% hits; AID 540317, 2011; further: nearly all actives have a fitted effect of over 70% in size
# Target sequence (P83916 whole entry, looked up): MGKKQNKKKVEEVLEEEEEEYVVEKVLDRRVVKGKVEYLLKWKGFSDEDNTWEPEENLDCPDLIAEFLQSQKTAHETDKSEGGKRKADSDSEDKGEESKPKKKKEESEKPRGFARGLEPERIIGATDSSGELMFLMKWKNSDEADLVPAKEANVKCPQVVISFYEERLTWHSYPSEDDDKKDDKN
#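 AlphaScreen: HP1-beta (50 nM) preformed 30 min with biotin-H3(1-18)K9me3 peptide (50 nM) in PBS pH 7.4, 0.01% Tween-20. Compound added for 30 min at RT, then streptavidin donor/nickel chelate acceptor beads (10 ug/mL) for 30 min.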
# 12-LOX inh: Primary qHTS assay for inhibitors of human arachidonate 12S-lipoxygenase (ALOX12): Round 2 | Polyunsaturated fatty acid lipoxygenase ALOX12 (Homo sapiens), P18054 | purified 12hLO, xylenol orange hydroperoxide absorbance | Potency, µM (highest dose often 108 µM), for the others: top-dose activity change, negative = inhibition, usual class: inhibitors | 580,000 compounds, 1.1% hits | AID 1671190, 2021; further: on the % scale 0 is the no-effect control and ±100 the full control effect
#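 Purified human 12hLO at 150 nM in 25 mM Hepes, 0.01% Triton X-100, pH 7.0, preincubated 15 min at room temperature with compound. Reaction started with 40 uM arachidonic acid, 30 min at room temperature. Hydroperoxide measured by Fe-xylenol orange, 573/405 nm absorbance ratio.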
# Numbers without * were called inactive; ? = inconclusive; · = not tested or not shown; [ ] = another dose, or the depositor's remark. The call rests on the fitted dose curve; in most records, active means well fitted curve in the direction sought with a large enough effect; inconclusive means small, poorly fitted or top-dose-only effect, or another doubt; inactive means no such curve, though single readings can be large; an effect the other way counts as inactive or inconclusive. Potency means the concentration at half of the fitted maximal effect.
SMILES,Sfp inh,G9a inh,BAZ2B block,JMJD2A Tudor inh,HP1b chromo inh,12-LOX inh
c1ccc(-c2noc(CN3CCN(c4ccccc4)CC3)n2)cc1,-12.0%,-8.5%,11.1%,-13.4%,59.0%,321.7%
Nc1nc(=S)c2n[nH]nc2[nH]1,·,·,·,17.8µM*,45.9%,·
Cc1[nH]c2ccccc2c1SCc1n[nH]c(=S)n1C,-11.1%,3.98µM*,-15.2%,10µM*,14.9%,?
CC(C)CCN1CCC2(CC1)CN[S+](=O)([O-])c1ccccc1N2,·,·,·,·,·,10.8%
Cc1nc(-c2ccc(NS(C)(=O)=O)cc2)cs1,9.7%,-4.5%,7.2%,-24.4%,2.4%,0.0%
O=C(Nc1nc(-c2cc(F)ccc2F)cs1)c1ccccn1,-1.7%,30.5%,0.3%,19.6%,58.2%,11.3%
COc1ccc(CNC(=O)c2ccc3c(c2)N(C)CCS3)cc1,1.8%,-20.1%,-9.8%,-32.4%,26.0%,9.8%[57.4 µM]
Cc1ccc(S(=O)(=O)NCC(=O)N/N=C/c2ccc(Cl)cc2Cl)cc1,44.7µM*,11.0%,-10.4%,-24.1%,12.4%,?
CCCCn1c2ccccc2c2nnc(SCC(=O)NC3=NN=C(c4ccccc4)CS3)nc21,-4.5%,28.2µM*,-2.7%,·,·,-18.0%
CCCCc1cc(=O)oc2cc(C)c(CN3CCCC3)c(O)c12,-19.0%,-49.0%[12.7 µM],44.7µM*,50.1µM*,-11.2%,?
COc1cccc(CN2CCN(C(=O)c3cccs3)CC2)c1OC,10.3%,-2.8%[59 µM],·,-12.8%,14.1%,-4.9%
COc1ccc(C2C3=C(CCCC3=O)Nc3nc(-c4cc(OC)c(OC)c(OC)c4)nn32)cc1OC (stereo unspecified),-4.8%,39.8µM*,-8.1%,-13.3%,4.4%,-6.6%
CCN1CCc2c(sc(NC(=O)c3ccc(S(=O)(=O)N4CCOCC4)cc3)c2C(=O)OC)C1,18.5%,?,-10.0%,-24.0%,28.5%,30.1%
CCOc1cc(CNCCc2ccc(S(N)(=O)=O)cc2)cc(Cl)c1OCc1ccccc1,3.55µM*,-47.4%,?,-34.5%,38.2%,?
CN(C)CC/C=C1/c2ccccc2Sc2c(O)cc(Cl)cc21,?,25.1µM*,?,?,-22.1%,25.1%
COC(=O)c1cccc(OC(=O)c2cccs2)c1,·,·,·,·,·,-31.8%
CC(/C=N/Nc1nncc(=O)[nH]1)=C\c1ccccc1,5.3%,-6.4%,-1.3%,-4.9%,17.5%,12.4%
CCCCOc1ccccc1NC(=O)C=C(C)C,5.1%,-5.9%[12.7 µM],29.1%,35.2%,35.2%,1.1%
O=C(O)/C=C/c1ccc2ccccc2n1,1.1%,-3.6%[59 µM],3.3%,-10.1%,26.6%,-1.9%
CC(C(=O)Nc1ccc(OCc2ccccc2)cc1)N1CCCC1 (stereo unspecified),-2.2%,?,1.6%,-22.8%,23.1%,0.0%
N#CCCN(Cc1cccnc1)C(=S)NCc1ccco1,25.1µM*,20µM*,-14.8%,-2.1%,1.7%,-10.0%
COc1ccccc1C1NC=C([N+](=O)[O-])C=C1[N+](=O)[O-] (stereo unspecified),?,3.55µM*,44.7µM*,?,?,?
Cn1c(=O)c2c(nc(N3CCCCCC3)n2Cc2cccc3ccccc23)n(C)c1=O,?,-17.3%,?,?,?,11.6%
O=C(/C=C/c1ccsc1)c1ccccc1,·,·,·,·,·,-59.6%
CO[C@H]1C(=O)N(C(C)C)[C@H]1C1CCN(Cc2ccc3cc[nH]c3c2)CC1,·,·,·,·,·,-1.8%
SMILES,Sfp inh,G9a inh,BAZ2B block,JMJD2A Tudor inh,HP1b chromo inh,12-LOX inh
FC(F)(F)c1cccc(CSc2nnc(-c3cccnc3)n2-c2ccc(Br)cc2)c1,·,·,·,·,·,-4.1%
CCOc1ccc(C(=O)Nc2nnc(NC(=S)Nc3ccccc3)s2)cc1,?,?,-20.0%,-14.6%,0.8%,-24.0%
COCCn1nnnc1C(c1cccc(C#N)c1)N1CCCCCC1 (stereo unspecified),4.5%,44.7µM*,?,-17.6%,26.8%,?
Cc1ccc(-c2nnc(SCC(=O)N3CCCC3)o2)cc1C,-6.6%,50.1µM*,-1.1%,?,32.6%,?
NC(=O)CN1CCC(C(=O)NCc2cc(-c3ccc(Cl)cc3)on2)CC1,·,·,·,·,·,46.7%
CC(C)CNS(=O)(=O)c1cc(C(=O)O)c(Cl)cc1Cl,?,?,-36.4%,0.7%[11.4 µM],19.5%,-16.8%
Cc1cccc(OCC(=O)N2CCN(C(=O)CCC3CCCC3)CC2)c1,-23.5%,-40.4%,-2.0%,-7.5%,38.4%,-0.7%
Cc1ccc(C(=O)N/C(=C\c2cccs2)C(=O)N2CCN(C)CC2)cc1C,9.1%,70.8µM*,-2.2%,-8.3%,17.8%,0.6%
COc1cc(CNC(=O)c2nccnc2N)ccn1,·,·,·,·,·,5.1%
CCN1CCOC(=O)C1CC(=O)Nc1ccc(Br)cc1 (stereo unspecified),·,2.51µM*,-36.0%,-13.4%,-13.5%,-34.9%
COc1ccc(S(=O)(=O)N2CCN(C3CC4CCC3C4)CC2)cc1 (stereo unspecified),-7.8%,22.4µM*,-30.3%,3.16µM*,2.3%,?
CCOC(=O)c1c(-c2ccc(C)cc2)csc1NC(=O)c1cc(=O)c2cc(C)cc(C)c2o1,·,7.08µM*,12.4%,-9.7%,?,-27.2%
CCOC(=O)c1c(C)oc2c1C(=O)c1ccccc1C2=O,?,12.6µM*,?,-28.2%,-2.7%,-28.8%
S=C(NCc1ccc(Cl)cc1)NCc1ccccn1,20.1%,-6.8%,-19.3%,-22.3%,8.7%,-14.4%
CCOC(=O)c1c(C)c(-c2ccccc2)n(CC(=O)N2CCCC2)c1C,10.3%,-19.5%,-38.2%,-22.4%,27.4%,21.5%[57.4 µM]
O=C(CSc1ccc(Cl)cc1)N1CCOCC1,13.9%,4.1%[12.7 µM],2.1%,-16.5%,40.5%,0.0%
Cc1ccc(Cn2c(SCCN3CCOCC3)nc3c2c(=O)n(C)c(=O)n3C)cc1,8.9%,14.6%,8.2%,-18.8%,18.3%,-17.3%
Cc1ccc2c(c1)c1c3n2CCN(C(=O)c2ccc(C(F)(F)F)cc2)C3CCC1 (stereo unspecified),·,?,28.2µM*,?,-6.7%,-22.8%
Cc1ccc(S(=O)(=O)NNC(=O)c2csnn2)cc1,10.1%,?,-5.2%,17.8µM*,19.2%,-19.9%
O=C(CN1CCCc2cc(F)cc(F)c21)Nc1cccc2nsnc12,·,·,·,·,·,3.7%

# Assay outcomes from PubChem.
